Experimental data: PubChem BioAssay;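 active = thallium flux through the channel raised or lowered by more than 3 SD from vehicle-only wells, actives on both sides; inactive = the rest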

Legend:
Experiment in all cases: BK channel mutant inhibitors and activators – cell-based, U2OS BacMam, thallium flux, beta subunits, selectivity assay, profiling panel (AID 1259406);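 note: initial slope of Thallos dye fluorescence rise after thallium is added; log ratio against the mean of 0.3% DMSO vehicle wells on the same plate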
F380Y = conditions: U2OS BacMam BK variants, at 30 µM
F380Y/beta1 = conditions: U2OS BacMam BK variants, at 30 µM
F380Y/beta2Delta = conditions: U2OS BacMam BK variants, at 30 µM
F380Y/beta4 = conditions: U2OS BacMam BK variants, at 30 µM
[1] = target: Calcium-activated potassium channel subunit alpha-1 (Homo sapiens) + Leucine-rich repeat-containing protein 26 (Homo sapiens) (UniProt Q12791+Q2I0M4); conditions: U2OS BacMam BK variants, F380Y/Slo1WT/gamma1, at 30 µM
R275C = conditions: U2OS BacMam BK variants, at 30 µM
R275C/beta1 = conditions: U2OS BacMam BK variants, at 30 µM
R275C/beta2Delta = conditions: U2OS BacMam BK variants, at 30 µM
R275C/beta4 = conditions: U2OS BacMam BK variants, at 30 µM
R275C/Slo1WT/beta2 = conditions: U2OS BacMam BK variants, at 30 µM

Measured: log fold change Tl+ flux

Sequence of Calcium-activated potassium channel subunit alpha-1 (Homo sapiens) + Leucine-rich repeat-containing protein 26 (Homo sapiens) (Q2I0M4 whole entry, looked up, one chain of several): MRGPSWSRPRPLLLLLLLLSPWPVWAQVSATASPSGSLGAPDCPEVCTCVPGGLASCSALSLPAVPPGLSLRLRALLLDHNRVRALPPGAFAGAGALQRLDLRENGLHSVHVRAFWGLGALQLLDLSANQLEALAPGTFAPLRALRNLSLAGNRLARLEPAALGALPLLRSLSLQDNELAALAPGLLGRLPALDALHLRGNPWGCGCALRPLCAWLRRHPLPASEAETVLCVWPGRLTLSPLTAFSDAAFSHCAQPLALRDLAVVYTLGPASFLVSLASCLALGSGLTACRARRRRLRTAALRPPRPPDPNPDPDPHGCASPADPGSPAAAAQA

NC(=NNC(=O)c1cccnc1)c1ccncc1
inactive: F380Y 0.0309 | F380Y/beta1 -0.00892 | F380Y/beta2Delta 0.0142 | F380Y/beta4 0.00925 | [1] -0.00474 | R275C -0.039 | R275C/beta1 0.0056 | R275C/beta2Delta 0.00736 | R275C/beta4 0.00943 | R275C/Slo1WT/beta2 -0.0381

Fc1cccc(Cl)c1CSc1nccn1-c1cccnc1
inactive: F380Y 0.00886 | F380Y/beta1 0.00855 | F380Y/beta2Delta 0.00345 | F380Y/beta4 0.0175 | [1] 0.00834 | R275C 0.0131 | R275C/beta1 0.0289 | R275C/beta2Delta 0.0125 | R275C/beta4 0.0207 | R275C/Slo1WT/beta2 0.0418

Cc1ccc(C(=O)c2c(-c3ccccc3)cc(-c3ccccc3)c3c2C(=O)CCC3)cc1
inactive: F380Y 0.0109 | F380Y/beta1 -0.036 | F380Y/beta2Delta 0.0354 | F380Y/beta4 -0.0286 | [1] -0.0641 | R275C 0.0312 | R275C/beta1 -0.0154 | R275C/beta2Delta 0.00863 | R275C/beta4 -0.00364 | R275C/Slo1WT/beta2 -0.0497

O=C(CC1SC(=NC2CC3C=CC2C3)NC1=O)Nc1ccccc1Cl (stereo not given)
inactive: F380Y 0.0694 | F380Y/beta1 0.0502 | F380Y/beta2Delta 0.0241 | F380Y/beta4 -0.0131 | [1] -0.0156 | R275C 0.0384 | R275C/beta1 0.0688 | R275C/beta2Delta 0.032 | R275C/beta4 0.0398 | R275C/Slo1WT/beta2 -0.0439

Clc1ccc(-n2nnnc2-c2cccnc2)c(Cl)c1
inactive: F380Y 0.0135 | F380Y/beta1 -0.0393 | F380Y/beta2Delta -0.0638 | F380Y/beta4 0.0275 | [1] 0.00547 | R275C 0.00315 | R275C/beta1 0.0215 | R275C/beta2Delta -0.00811 | R275C/beta4 0.00931 | R275C/Slo1WT/beta2 0.0349

CC(C)(C)NC(=O)NCCO
inactive: F380Y 0.0116 | F380Y/beta1 -0.0332 | F380Y/beta2Delta 0.0577 | F380Y/beta4 -0.013 | [1] -0.0499 | R275C -0.02 | R275C/beta1 0.0132 | R275C/beta2Delta -0.014 | R275C/beta4 0.00214 | R275C/Slo1WT/beta2 -0.03

CS(=O)(=NS(=O)(=O)c1ccc(OC(F)(F)F)cc1)c1ccccc1 (stereo not given)
inactive: F380Y 0.0244 | F380Y/beta1 -0.0162 | F380Y/beta2Delta 0.018 | F380Y/beta4 -0.00984 | [1] 0.0614 | R275C 0.00979 | R275C/beta1 -0.0151 | R275C/beta2Delta 0.00446 | R275C/beta4 0.0404 | R275C/Slo1WT/beta2 0.0068

CC(C)=CC(C)=NNc1c([N+](=O)[O-])cc(C(F)(F)F)cc1[N+](=O)[O-]
inactive: F380Y 0.0422 | F380Y/beta1 0.0383 | F380Y/beta2Delta 0.0202 | F380Y/beta4 0.0221 | [1] -0.0328 | R275C 0.043 | R275C/beta1 -0.0463 | R275C/beta2Delta -0.0753 | R275C/beta4 -0.00952 | R275C/Slo1WT/beta2 0.0191

CC(=O)Nc1ccc(S(=O)(=O)C[N+](=O)[O-])cc1
inactive: F380Y -0.0207 | F380Y/beta1 -0.00968 | F380Y/beta2Delta 0.0255 | F380Y/beta4 -0.00689 | [1] 0.00333 | R275C -0.0177 | R275C/beta1 -0.00122 | R275C/beta2Delta 0.0327 | R275C/beta4 -0.0178 | R275C/Slo1WT/beta2 -0.0147

CC(C)(C)c1cc2nc(C(F)(F)F)cc(NN=Cc3ccccc3)n2n1
inactive: F380Y 0.0101 | F380Y/beta1 0.0617 | F380Y/beta2Delta 0.0191 | F380Y/beta4 -0.0217 | [1] -0.0501 | R275C -0.0499 | R275C/beta1 -0.0176 | R275C/beta2Delta -0.0336 | R275C/beta4 -0.0304 | R275C/Slo1WT/beta2 -0.0137

COC(=O)c1cnn(C(=O)Nc2c(C)cccc2C)c1C(OC)OC
inactive: F380Y -0.0549 | F380Y/beta1 -0.00196 | F380Y/beta2Delta -0.0264 | F380Y/beta4 -0.029 | [1] 0.033 | R275C 0.02 | R275C/beta1 -0.0504 | R275C/beta2Delta -0.0443 | R275C/beta4 0.00703 | R275C/Slo1WT/beta2 0.00968

Cc1cc2c(cc1C)CSC(c1ccco1)SC2
inactive: F380Y -0.0256 | F380Y/beta1 0.0185 | F380Y/beta2Delta 0.0283 | F380Y/beta4 -0.0391 | [1] 0.00632 | R275C -0.00435 | R275C/beta1 0.035 | R275C/beta2Delta 0.055 | R275C/beta4 0.0187 | R275C/Slo1WT/beta2 -0.0173
